Measured values published in PubChem BioAssay AID623978 (Broad Institute, 2012).
Potency and affinity values are given separately. Results filed as inconclusive are left out.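 The calls were made as follows: active = every replicate run active, each with half-maximal inhibition reached at or below twice the top valid dose; inconclusive = runs disagree, or fits are weak or poor; inactive = every run inactive, including upward signal shifts.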

The molecules below were run against Glycogen synthase kinase-3 alpha (Homo sapiens) (UniProt P49840) (assay: GSK3A enzyme blockers, homolog specificity check – biochemical, microfluidics, dry powder samples, set 2, selectivity assay for GSK3beta inhibitor project, dose response (AID 623978)). Settings: GSK3a microfluidic mobility shift, percent conversion; series mostly up to 35 µM; activity change, negative = inhibition: at the top concentration.
Glycogen synthase kinase-3 alpha (Homo sapiens), sequence (P49840 whole entry, looked up): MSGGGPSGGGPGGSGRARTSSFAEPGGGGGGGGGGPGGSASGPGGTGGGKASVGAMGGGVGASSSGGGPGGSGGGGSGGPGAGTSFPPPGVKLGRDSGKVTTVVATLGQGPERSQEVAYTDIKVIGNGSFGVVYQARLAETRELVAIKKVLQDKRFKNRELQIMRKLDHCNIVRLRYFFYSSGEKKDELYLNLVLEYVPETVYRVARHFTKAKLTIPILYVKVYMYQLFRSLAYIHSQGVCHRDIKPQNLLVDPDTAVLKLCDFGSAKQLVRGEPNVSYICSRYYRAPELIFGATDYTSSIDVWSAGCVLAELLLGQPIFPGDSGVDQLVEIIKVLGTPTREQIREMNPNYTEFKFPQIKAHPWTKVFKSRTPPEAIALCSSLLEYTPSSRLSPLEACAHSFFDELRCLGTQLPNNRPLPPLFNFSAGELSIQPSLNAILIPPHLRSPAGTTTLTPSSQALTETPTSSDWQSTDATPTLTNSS

Activity change, negative = inhibition, inactive:
O=C(Cc1cccc2ccccc12)Nc1cn(C2CCC2)cn1 -21.6%, Cc1ccc(S(=O)(=O)N2CCN(CC(=O)N/N=C/c3ccccn3)CC2)cc1 -22%, COc1cc(C(=O)N2CCN(c3ccccn3)CC2)cc(OC)c1OC -2.72%
